Our source for the growth values is PubChem BioAssay (NCI).

Test systems include DU-145 prostate; K-562 leukemia; MALME-3M melanoma; MDA-MB-231 breast; RXF 393 renal; SF-268 CNS; SF-295 CNS; SF-539 CNS; UACC-257 melanoma; M14 melanoma; HCT-15 colon; HT29 colon; SNB-75 CNS; SNB-19 CNS; U251 CNS; SK-MEL-5 melanoma; UACC-62 melanoma; LOX IMVI melanoma; SK-MEL-28 melanoma.
Common to all, as to test: NCI-60 one-dose screen, 48 h (100 = growth as untreated, 0 = no growth, -100 = all killed)
Settings in all cases: 10 µM unless noted

Compounds without any hit were thinned out: in the full panel of roughly 83,000, 20% have a hit.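 Growth was measured after 48 h exposure to one concentration of compound in 96-well plates. Values under 10 count as active.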 Unmarked numbers belong to inactive results. Active and inactive are the calls of the source.

For `C=C1c2nc3ccccc3n2C=C(c2ccc(OC)cc2)N1Cc1ccccc1`, the growth in the test on DU-145 prostate was 103%; in the test on K-562 leukemia it was 73.5%; in the test with MALME-3M melanoma it was 109%; in the test on MDA-MB-231 breast, 100%; in the test on RXF 393 renal, 101%; in the test on SF-268 CNS it was 89.2%. Also, the growth in the test with SF-295 CNS was 103%; in the test on SF-539 CNS, 115%; with UACC-257 melanoma, 97.1%; in the test on M14 melanoma it was 98.1%; in the test on HCT-15 colon, 73.8%; in the test with HT29 colon it was 73.2%. For the same compound, the growth with SNB-75 CNS is 109%; with SNB-19 CNS, 79.3%; in the test with U251 CNS, 80.5%; with SK-MEL-5 melanoma it was 87.1%; in the test on UACC-62 melanoma, 88.6%; in the test with LOX IMVI melanoma, 91.1%. Moreover, the growth in the test on SK-MEL-28 melanoma is 119%.
On to `Oc1cccc(-c2nc(N3CCOCC3)c3c4c(sc3n2)CCCC4)c1`, for which the growth is 37.8% with DU-145 prostate; 69.1% in the test with K-562 leukemia; 49% in the test on MALME-3M melanoma; 43.2% in the test with MDA-MB-231 breast; 16.3% in the test on RXF 393 renal; 36.8% in the test on SF-268 CNS. Besides, the growth with SF-295 CNS was 75.6%; in the test on SF-539 CNS, 50.6%; in the test on UACC-257 melanoma, 69.7%; with M14 melanoma it was 60.7%; in the test with HCT-15 colon, 49.1%; in the test on HT29 colon, 94.7%. For the same compound, the growth in the test on SNB-75 CNS is 7.14% (active); with SNB-19 CNS it was 62.3%; with U251 CNS, 52.7%; in the test on SK-MEL-5 melanoma, 46.6%; in the test with UACC-62 melanoma, 43.8%; with LOX IMVI melanoma, 50%. Besides, the growth in the test with SK-MEL-28 melanoma is 57.8%.
With `O=C(NCCN1CCOCC1)Nc1ccc(-c2cc3c(Nc4ccc(Oc5cccc(C(F)(F)F)c5)c(Cl)c4)ncnc3s2)cc1`, the growth is 44.7% in the test with DU-145 prostate; -29.5% (active) in the test on K-562 leukemia; -57.5% (active) with MALME-3M melanoma; 12% in the test on MDA-MB-231 breast; -19.5% (active) in the test with RXF 393 renal; 29.3% with SF-268 CNS. In addition, the growth in the test with SF-295 CNS is -58.5% (active); in the test with SF-539 CNS, -13.5% (active); with UACC-257 melanoma, 26.4%; with M14 melanoma, -50.5% (active); with HCT-15 colon, -56.2% (active); with HT29 colon, -69.2% (active). Moreover, the growth in the test on SNB-75 CNS is -48.4% (active); in the test on SNB-19 CNS it was 43.1%; with U251 CNS, 0.383% (active); with SK-MEL-5 melanoma, -90.9% (active); in the test with UACC-62 melanoma it was -40.3% (active); in the test with LOX IMVI melanoma it was -86.6% (active). Also, the growth in the test on SK-MEL-28 melanoma was -49.8% (active).
On to `C(=C\c1nccc2c1[nH]c1ccccc12)/c1ccccc1`, for which the growth in the test on DU-145 prostate is 9.25% (active); in the test with K-562 leukemia it was 69.2%; in the test on MALME-3M melanoma it was 29.4%; in the test with MDA-MB-231 breast it was 30.7%; in the test on RXF 393 renal, -44.6% (active); with SF-268 CNS it was 41.8%. Also, the growth in the test with SF-295 CNS was -32% (active); in the test on SF-539 CNS, 7.92% (active); with UACC-257 melanoma it was 37.5%; with M14 melanoma it was 19.8%; with HCT-15 colon, 18.7%; with HT29 colon it was 1.31% (active). The growth with SNB-75 CNS was -20.1% (active); in the test with SNB-19 CNS it was 35%; in the test with U251 CNS, 15.1%; in the test on SK-MEL-5 melanoma, 2.59% (active); in the test with UACC-62 melanoma it was 39.3%; with LOX IMVI melanoma, 25.5%. In addition, in the test on SK-MEL-28 melanoma, the growth was 49.6%.
For the compound `CN1CCN(c2ccc3nc(-c4ccc(OCCCCN5CCN(CCCCN6C(=O)c7cccc8cccc(c78)C6=O)CC5)cc4)[nH]c3c2)CC1`, the growth in the test on DU-145 prostate is 45%; in the test with K-562 leukemia, 56.5%; with MALME-3M melanoma it was 28%; with MDA-MB-231 breast it was 62.7%; with RXF 393 renal, 16.1%; in the test on SF-268 CNS, 65.7%. Also, the growth with SF-295 CNS is 29.1%; in the test on SF-539 CNS, 39.8%; with UACC-257 melanoma, 59.8%; in the test on M14 melanoma, 94.9%; with HCT-15 colon it was 76.2%; with HT29 colon, 60.3%. In addition, the growth with SNB-75 CNS was 36.4%; in the test with SNB-19 CNS, 84.2%; in the test with U251 CNS, 64.8%; with SK-MEL-5 melanoma, 69.1%; in the test with UACC-62 melanoma, 95.4%; in the test on LOX IMVI melanoma, 47.1%. Further, the growth in the test with SK-MEL-28 melanoma is 24.6%.
For `CCOC(=O)c1c(CN2CCN(C)CC2)nc2ccc(Cl)cc2c1-c1ccccc1`, the growth with DU-145 prostate is 85.7%; in the test with K-562 leukemia, 11.7%; in the test on MALME-3M melanoma, 38.6%; with MDA-MB-231 breast it was 70.7%; with RXF 393 renal, 42.9%; in the test on SF-268 CNS, 77.9%. The growth is 28.8% in the test with SF-295 CNS; 61.9% in the test on SF-539 CNS; -38% (active) with UACC-257 melanoma; -24.5% (active) with M14 melanoma; 62.9% in the test with HCT-15 colon; 18% in the test on HT29 colon. Further, the growth in the test on SNB-75 CNS is 58.6%; in the test with SNB-19 CNS, 86.8%; in the test on U251 CNS it was 64.4%; with SK-MEL-5 melanoma, 18.3%; with UACC-62 melanoma, 86.3%; with LOX IMVI melanoma it was 54.4%. Also, the growth with SK-MEL-28 melanoma is -22.6% (active).
Turning to `Cn1cc(C(=O)c2nc(-c3c[nH]c4ccccc34)no2)c2ccccc21`, the growth was 102% in the test with DU-145 prostate; 37.9% in the test on K-562 leukemia; 58.4% in the test with MALME-3M melanoma; 69.8% in the test on MDA-MB-231 breast; 90.1% in the test on RXF 393 renal; 92.1% in the test with SF-268 CNS. The growth with SF-295 CNS is 68.5%; with SF-539 CNS, 91.7%; in the test on UACC-257 melanoma, 83.9%; with M14 melanoma it was 64.5%; with HCT-15 colon, 25.6%; in the test with HT29 colon, 35.8%. Besides, the growth was 55.6% in the test with SNB-75 CNS; 91.8% with SNB-19 CNS; 92.4% in the test on U251 CNS; 16.8% in the test with SK-MEL-5 melanoma; 60.3% in the test with UACC-62 melanoma; 83.9% with LOX IMVI melanoma. Further, the growth in the test on SK-MEL-28 melanoma was 94%.
As to `O=C(Nc1ccccc1Cl)c1ccc(NC2=C(Cl)C(=O)N(C3CCCCC3)C2=O)cc1`, the growth in the test on DU-145 prostate is 28.8% [30 µM]; with K-562 leukemia, 25.3% [30 µM]; with MALME-3M melanoma, 80.6% [30 µM]; in the test on MDA-MB-231 breast, 85.4% [30 µM]; in the test with RXF 393 renal, -12.1% [30 µM] (active); with SF-268 CNS, 60.5% [30 µM]. For the same compound, the growth in the test with SF-295 CNS was 21.6% [30 µM]; with SF-539 CNS it was 82% [30 µM]; in the test on UACC-257 melanoma, 54.9% [30 µM]; in the test on M14 melanoma it was 92.6% [30 µM]; with HCT-15 colon it was 46.5% [30 µM]; in the test on HT29 colon, 37.4% [30 µM]. Moreover, the growth in the test on SNB-75 CNS was 38.8% [30 µM]; with SNB-19 CNS, 62.1% [30 µM]; in the test on U251 CNS, 34.1% [30 µM]; in the test on SK-MEL-5 melanoma, 54.4% [30 µM]; in the test with UACC-62 melanoma, 66.2% [30 µM]; in the test on LOX IMVI melanoma it was 23.7% [30 µM]. Besides, in the test on SK-MEL-28 melanoma, the growth is 56.1% [30 µM].
